{"source": "the OligoGym collection"}
{"biological_target": "DAGLA", "experiment": "pooled miR-30 sensor sort-seq; sequence = guide strand", "conditions": "shRNA"}
{"sequence": "TTGTTTTCTAAACTCTAAGAGC", "sensor-assay potency score (higher = more potent)": -0.925}
{"sequence": "TATACAATATACAGAAACCTTT", "sensor-assay potency score (higher = more potent)": -0.353}
{"sequence": "TTTCTTCTTGTCATGGTCCACC", "sensor-assay potency score (higher = more potent)": -0.657}
{"sequence": "TTTGTAGCGGAGCATCTCTTGT", "sensor-assay potency score (higher = more potent)": -1.44}
{"sequence": "TTTTCTAAACTCTAAGAGCCAC", "sensor-assay potency score (higher = more potent)": -0.539}
{"sequence": "TATAGTTAGGTCGCTGGGGTGG", "sensor-assay potency score (higher = more potent)": -0.742}
{"sequence": "TTGAGGTCGAGGTACTTGGTGT", "sensor-assay potency score (higher = more potent)": -0.552}
{"sequence": "TTTCATCTGAGAGTCTGTCTTG", "sensor-assay potency score (higher = more potent)": 0.187}
{"sequence": "TAGCGGAGCATCTCTTGTGAAT", "sensor-assay potency score (higher = more potent)": -1.2}
{"sequence": "TTGGCAGTGAGGTCGTTGCAGG", "sensor-assay potency score (higher = more potent)": -1.13}
{"sequence": "TTGTAGTTCTCCAGCACCTTGT", "sensor-assay potency score (higher = more potent)": -0.221}
{"sequence": "ATTCTTGGCAGTGAGGTCGTTG", "sensor-assay potency score (higher = more potent)": -0.825}
{"biological_target": "DAZ2", "experiment": "pooled miR-30 sensor sort-seq; sequence = guide strand", "conditions": "shRNA"}
{"sequence": "TGGATAAGCAGAATAAGCCTGA", "sensor-assay potency score (higher = more potent)": -0.294}
{"sequence": "TATACAGGCAACTGATATCCAG", "sensor-assay potency score (higher = more potent)": -0.956}
{"sequence": "TCGTGATTATCTTCACTTCTTT", "sensor-assay potency score (higher = more potent)": -0.86}
{"biological_target": "DCAF4L2", "experiment": "pooled miR-30 sensor sort-seq; sequence = guide strand", "conditions": "shRNA"}
{"sequence": "TACTGTGTTACACATTTAGTGG", "sensor-assay potency score (higher = more potent)": -1.02}
{"sequence": "TTGGAGTATCTGCAAGTCCCAC", "sensor-assay potency score (higher = more potent)": -0.914}
{"sequence": "TTATCTTTGACACTGAGCCCTT", "sensor-assay potency score (higher = more potent)": -0.414}
{"sequence": "TAGCTGGTTCTTTCGTAGCATG", "sensor-assay potency score (higher = more potent)": -1.53}
{"sequence": "TTAACTGAAACAACTTTACAGA", "sensor-assay potency score (higher = more potent)": -0.678}
{"sequence": "TTTTCTTTTGTCAACTGCCCAT", "sensor-assay potency score (higher = more potent)": -0.395}
{"sequence": "TAAACATCTCACAAACTGCTGC", "sensor-assay potency score (higher = more potent)": -0.0348}
{"sequence": "TTTGCAGAGAAGTCACTGCTGA", "sensor-assay potency score (higher = more potent)": 0.521}
{"sequence": "TGTATCTTCTCTATTGACCTAT", "sensor-assay potency score (higher = more potent)": 0.0322}
{"sequence": "TTCTTCGTTCACATGCACGGGT", "sensor-assay potency score (higher = more potent)": 0.233}
{"sequence": "TACCTATGAACAGCGACGCTGG", "sensor-assay potency score (higher = more potent)": -0.732}
{"sequence": "TCTGACTGTCTTTTTCTGCTTG", "sensor-assay potency score (higher = more potent)": 0.906}
{"biological_target": "DCHS2", "experiment": "pooled miR-30 sensor sort-seq; sequence = guide strand", "conditions": "shRNA"}
{"sequence": "TGTACCTTGATTACAGTCGTAT", "sensor-assay potency score (higher = more potent)": -0.366}
{"sequence": "TTATAGTAAAGCACTCATCAGT", "sensor-assay potency score (higher = more potent)": -0.223}
{"sequence": "TATATCAGTCACCTGTACCTTG", "sensor-assay potency score (higher = more potent)": 0.322}
{"sequence": "ATACTTATTAAACTCAACCATT", "sensor-assay potency score (higher = more potent)": -1.29}
{"sequence": "TTGAGAACATAAACTGAGGTGC", "sensor-assay potency score (higher = more potent)": 0.162}
{"sequence": "TGAATTATCATTCTCATCCTGT", "sensor-assay potency score (higher = more potent)": 0.421}
{"sequence": "TGGATTATCATTGACATCCAGC", "sensor-assay potency score (higher = more potent)": -1.15}
{"sequence": "TAGAAAGAAACAAGTCTCCGGT", "sensor-assay potency score (higher = more potent)": 0.782}
{"sequence": "TAGAATAGGTCAATTCTCCATA", "sensor-assay potency score (higher = more potent)": -0.353}
{"sequence": "TTCATAGTCAAACTGTCGCCGC", "sensor-assay potency score (higher = more potent)": -0.481}
{"sequence": "TTTTCTGGAACAATACAGCTGA", "sensor-assay potency score (higher = more potent)": 0.21}
{"sequence": "TAATCTAGAATCGCTTTTGTTG", "sensor-assay potency score (higher = more potent)": -0.749}
